Cycloheximide cs: affects cycloheximide protein synthesis inhibition readout, counter-screen | cell reporter, cycloheximide protein synthesis inhibition counterscreen | max response, % | 12% of 300,000 active | AID 2314; in the data active = max response mostly above about 13%, no sharp cut-off; inactive = mostly below about 14%; note: read at 38.3 µM for the half of the compounds with a filed dose
Pf growth 48h: inhibits P. falciparum growth in the first generation, 48 h | P. falciparum luciferase growth in erythrocytes, 48 h | Potency, µM (top dose mostly 28.7 µM), most hits filed as inhibitors | 5.9% of 310,000 active
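Read-out is firefly luciferase luminescence from an integrated reporter in P. falciparum, so falling signal marks reduced parasite growth. Infected erythrocytes were at 2% hematocrit and 0.1% parasitemia (final) in Albumax-supplemented RPMI 1640.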
Pf growth 96h: P. falciparum growth inhibition at 96 hours; P. falciparum luciferase reporter growth, 96 h; Potency, µM (series often up to 28.7 µM), most hits filed as inhibitors; 6.9% of 320,000 active
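Erythrocytes infected with luciferase-expressing P. falciparum were dispensed at 2% hematocrit and 0.05% parasitemia (final), then incubated with compounds 96 hours at 37 C in 5% CO2. Luminescence after detection reagent addition reported growth.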
Shiga toxin inh: inhibitors of Shiga toxin in Vero cells | Vero cells, Shiga toxin protein synthesis inhibition reporter | inhibition, % at 38.7 µM | 9.2% of 290,000 active; in the data active = inhibition mostly above about 28%, no sharp cut-off; inactive = mostly below about 43%
Large screens that a line does not name were inactive. Rows were chosen to be rich in hits. Some 21% of all compounds tested hit in one or more screens of this group. Unless noted, calls come from the whole dose curve; as a rule, active = well fitted inhibition curve with a large enough effect; inconclusive = small, poorly fitted or top-dose-only effect, or another doubt; inactive = no such curve, though single readings can be large or run the other way.

N=c1c(C(=O)NCC2CCCO2)cc2c(=O)n3ccccc3nc2n1Cc1ccco1 (stereo not drawn)	none
COc1ccccc1N=CC=C1OC(C)(C)C(C)(C)O1	Cycloheximide cs 10, Pf growth 48h inconclusive
Cc1ccccc1NC(=O)N1CCN(c2ncccn2)CC1	Pf growth 96h 2.3µM
COc1ccc(CNC(=O)c2ccc(CS(=O)(=O)c3ccc(C)cc3)o2)cc1	none
CCOC(=O)c1ccc(-n2cc(C(=O)c3cccnc3)nn2)cc1	none
COc1ccc(CNC(=O)C(=O)NCC2OCCCN2S(=O)(=O)c2cccs2)cc1 (stereo not drawn)	none
Brc1cccc(CNCC2CCCO2)c1 (stereo not drawn)	none (no result: Shiga toxin inh)
CC(=O)Nc1ccc(NC(=O)C(C)NC(C)c2cccc3ccccc23)cc1 (stereo not drawn)	none
O=C(Nc1ccc(Cl)cc1)N1CCSCC1	none (no result: Pf growth 48h, Pf growth 96h)
O=C(Nc1ccc([N+](=O)[O-])cc1)c1ccccc1	Cycloheximide cs 47.0, Pf growth 96h inconclusive, Shiga toxin inh 72.6
COc1cccc(N2C(=O)CN(Cc3cc(OC)c(OC)c(OC)c3)C2=S)c1	Pf growth 48h 0.33µM
O=C(COc1ccc2c3c(c(=O)oc2c1)CCCC3)N1C[C@H]2C[C@@H](C1)c1cccc(=O)n1C2	Pf growth 96h inconclusive
CCCCn1nnnc1SCC(=O)c1ccc(C)c(C)c1	Cycloheximide cs 38 (no result: Pf growth 96h)
Cn1c(SCC(=O)O)nnc1-c1ccc(NC(=O)c2ccc(Cl)c(Cl)c2)cc1	Pf growth 96h inconclusive
Cc1ccc(NCC(=O)N/N=C/c2ccncc2)cc1	Pf growth 96h inconclusive
Cc1cc(C)nc(NS(=O)(=O)c2ccc(CC(C)C)cc2)c1	Pf growth 48h inconclusive
CC(=O)Nc1ccc(C2CC(c3ccc(Cl)cc3)=NN2c2ccccc2)cc1 (stereo not drawn)	Pf growth 96h 4.7µM (no result: Pf growth 48h)
O=C(NCc1ccco1)c1ccc(N2CCCCC2)c([N+](=O)[O-])c1	Cycloheximide cs 20.1, Pf growth 48h 8.28µM, Pf growth 96h 6.57µM, Shiga toxin inh 41.4
c1ccc(CCn2nnnc2CN2CCCc3ccccc32)cc1	none
COC(=O)c1ccc(OC(=O)/C=C/c2ccco2)cc1	Cycloheximide cs 26, Shiga toxin inh 36
O=C(OC[C@H]1O[C@@H](OC(=O)c2cc(O)c(O)c(OC(=O)c3cc(O)c(O)c(O)c3)c2)[C@H](OC(=O)c2cc(O)c(O)c(OC(=O)c3cc(O)c(O)c(O)c3)c2)[C@@H](OC(=O)c2cc(O)c(O)c(OC(=O)c3cc(O)c(O)c(O)c3)c2)[C@@H]1OC(=O)c1cc(O)c(O)c(OC(=O)c2cc(O)c(O)c(O)c2)c1)c1cc(O)c(O)c(OC(=O)c2cc(O)c(O)c(O)c2)c1	Pf growth 48h inconclusive, Pf growth 96h 9.28µM (no result: Cycloheximide cs, Shiga toxin inh)
COc1ccc(-c2[nH]ncc2CN(CC2CCC(=O)N2)C(C)C)cc1F (stereo not drawn)	Pf growth 96h 8.28µM
Cc1cccc(NC(=S)N/N=C/c2c[nH]c3ccccc23)c1	Cycloheximide cs 14, Pf growth 48h inconclusive, Shiga toxin inh 40
CC1(C)CN(c2ccc(N3CC(C)(C)C3=O)cc2)C1=O	Cycloheximide cs 39, Shiga toxin inh 69
Cc1ccc(CNC(=O)C2CCCN(S(=O)(=O)c3ccc(-n4cnnn4)cc3)C2)cc1 (stereo not drawn)	none
COc1cc(NC(=O)c2cc(CC(C)C)on2)c(OC)cc1Cl	Pf growth 48h inconclusive
O=C(/C=C/c1ccc(F)cc1)NC(=S)NNC(=O)c1cnccn1	Pf growth 48h 3.3µM, Pf growth 96h 8.3µM
COc1cccc(-c2c(C#N)c(N)nc3c2c(C)nn3-c2ccccc2)c1O	Pf growth 48h 0.37µM, Pf growth 96h 0.522µM
Cc1ccc2[nH]c3c(c2c1)CCCC3C(N)=O (stereo not drawn)	none
Oc1ccc2ccccc2c1/C=N/c1nccs1	Pf growth 48h inconclusive (no result: Pf growth 96h)
CCn1cc(Br)c(C(=O)Nc2sc3c(c2C(N)=O)CCCC3)n1	none
Nc1ccccc1C(=O)NNC1=C(C(=O)C(F)(F)F)CCC1	Cycloheximide cs 46, Pf growth 48h inconclusive, Shiga toxin inh 95
COc1cccc(-n2nnnc2SCC(=O)N2CCCc3ccccc32)c1	Pf growth 96h inconclusive
Cc1ccc2c(c1)N(CC(=O)c1cccc(Cl)c1)C(=O)C(C)O2 (stereo not drawn)	Pf growth 48h inconclusive, Pf growth 96h 4.15µM
N/C(CC(=O)Nc1ccc(F)cc1F)=N\OC(=O)c1cccs1	none
COc1ccc(OCc2cc(C(=O)N3CCOCC3)no2)c(Cl)c1	Cycloheximide cs 43.5, Shiga toxin inh 90.9
COC(=O)c1[nH]c2ccc(Cl)cc2c1NC(=O)CN1CCc2cc(OC)c(OC)cc2C1	Pf growth 48h inconclusive (no result: Pf growth 96h)
CCCCC(=O)Nc1ncc([N+](=O)[O-])s1	Cycloheximide cs 17, Shiga toxin inh 54
CN1CCN(C=NC2=NN(c3cccc(C(F)(F)F)c3)CC2)CC1	Cycloheximide cs 21
CCOC(=O)C1CCN(c2c(NC3CCCCCCC3)c(=O)c2=O)CC1	Pf growth 96h inconclusive
Cn1c(SCC(=O)Nc2ccc3nc(SCC(=O)NC4CC4)sc3c2)nnc1-c1ccccc1	Pf growth 48h inconclusive, Pf growth 96h inconclusive
CCn1c(-c2ccc(C(C)(C)C)cc2)n[nH]c1=S	none

Screening results deposited in PubChem BioAssay by National Center for Advancing Translational Sciences (NCATS).
